S2 tox – reduces viability in counter-screen for ATXN expression inhibitors; S2 cells (HEK-293 line with an ATXN2-luciferase reporter) viability, CellTiter-Fluor protease fluorescence, 24 h; 0.49% of 400,000 active; Potency, µM (doses to about 56.7 µM), actives largely listed as cytotoxic; AID 651635; note: nearly all actives have a fitted effect of over 40% in size
SW480 rerep – inducers of DNA re-replication in SW480 colon cancer cells | SW480 DNA re-replication, Hoechst DNA content imaging, 48 h | Potency, µM (doses to about 46.1 µM), most hits filed as activators | 1.8% of 340,000 active; note: nearly all actives have a fitted effect of over 55% in size
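SW480 cells exposed to compounds for 48 hr at 37 C, 5% CO2, then Hoechst-stained 40 min. Nuclear DNA content imaged by fluorescence scanning (405 nm excitation, 500-530 nm emission); re-replication scored as increased high-intensity nuclei.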
IL1B secr inh – blocks inflammasome-driven IL-1 beta release; activity change, % at 57.5 µM; THP-1 LPS/ATP IL-1B secretion, AlphaLISA, 16 h; active compounds read low; AID 743279; 4.7% of 360,000 active; in the data active = activity change below about -50%; inconclusive = mostly about -30% to -49%
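THP-1 cells pretreated 1 hr with compounds (up to 57.5 uM final), then stimulated with LPS (250 ng/mL final) plus ATP (1.25 mM final); secreted IL-1B measured by AlphaLISA after 16 hr, decreased signal indicating inhibition.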
PINK1 modulator – PINK1 expression modulation | 0.2% of 410,000 active | Potency, µM (doses to about 76.6 µM), hits mostly activators | PINK1 immunofluorescence, high-content cytometry, 24 h; active = well fitted activation curve with a large enough effect; inconclusive = small, poorly fitted or top-dose-only effect; cell line not stated here; note: nearly all actives have a fitted effect of over 65% in size
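A stable cell line was treated with compounds at 5 concentrations for 24 hours, with CCCP as control. PINK1 levels and mitochondrial localization were measured by immunofluorescence with mitochondrial, cell and nuclear markers after fixation, read by laser-scanning cytometry.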
ATXN2 expr inh – reduces ATXN2 reporter expression in HEK-293 cells. HEK-293 ATXN2-luciferase reporter, luminescence, 24 h. Potency, µM (doses to about 57 µM), actives largely listed as inhibitors. 0.72% of 360,000 active. AID 1745845; note: nearly all actives have a fitted effect of over 55% in size
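ATXN2-luciferase reporter cells (luciferase flanked by upstream and downstream ATXN2 gene portions) were treated 24 h at 37 °C with compounds at up to 57 uM. SteadyGlo luminescence gave expression; GF-AFC fluorescence gave viability.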
MCF10A rereplic – DNA re-replication induction in MCF 10a cells. MCF 10A DNA re-replication, Hoechst nuclear intensity, 48 h. Potency, µM (series often up to 46.1 µM), most hits filed as activators. 2.9% of 350,000 active. AID 624296; note: nearly all actives have a fitted effect of over 50% in size
Numbers stand for hits; – = inactive; ? = inconclusive; · = no result given; ! = not confirmed by another sample; [ ] = another dose, or the depositor's remark. Most compounds without a hit are left out; they make up all but 7.1% or so of the library. Unless noted, calls come from the whole dose curve; as a rule, active = well fitted curve in the direction sought with a large enough effect; inconclusive = small, poorly fitted or top-dose-only effect, or another doubt; inactive = no such curve, though single readings can be large; an effect the other way counts as inactive or inconclusive.

SMILES	S2 tox	SW480 rerep	IL1B secr inh	PINK1 modulator	ATXN2 expr inh	MCF10A rereplic
CC(NCCS(=O)(=O)c1ccc(Cl)cc1)c1cccc(Cl)c1 (centres undefined)	–	–	-59.6	–	–	–
Cc1cc(C)c2c(n1)nn1c(NCCOCCO)cc(C)nc21	–	–	–	–	–	–
COc1cccc(C(=O)NNC(=O)C(=O)Nc2ccc(C)cc2)c1	–	–	–	–	–	–
COc1ccc(CCNCCC(c2ccccc2)c2ccccc2)cc1OC	?	·	-54	–	·	·
CCCCNC(=O)CCC(=O)Nc1ccc2nc(N3CCC(C)CC3)cc(C)c2c1	–	?	–	–	·	21µM
CC(C)(C)c1ccc(C(=O)NNC(=O)c2cccc(Br)c2)cc1	–	?	–	?	–	12µM
CCc1ccc(OCC(=O)NCC(c2ccc(OC)cc2)N2CCOCC2)cc1 (centres undefined)	·	·	·	–	·	·
COc1ccc(/C=c2\s/c(=C/C(=O)c3ccc(C)cc3)[nH]c2=O)cc1OC	·	–	–	–	?	13µM
COc1ccc(C)cc1Nc1n[n+](-c2ccccc2)c(-c2c(Cl)cccc2Cl)s1	11µM	?	–	?	–	?
CN(C)CCCN1c2ccccc2Sc2ccc(Cl)cc21	–	?	–	–	20µM!	?
Cc1ccc(/C=N/NC(=O)c2cc(C)oc2C)cc1	–	4.6µM	–	–	–	?
COc1ccc(NC(=O)/C(Cl)=C(/Cl)S(=O)Cc2ccccc2Cl)cn1 (centres undefined)	0.6µM	?	-107	–	0.84µM	1µM
Cc1cc(C(=O)NCCN2Cc3ccccc3OC(c3ccccc3F)C2)no1 (centres undefined)	–	·	·	–	·	·
COc1cc(C(=O)NC2CCN(C)CC2)ccc1Nc1ncc2c(n1)N(CCc1ccccc1)CCC(=O)N2C	–	0.21µM	–	–	–	9.2µM
CC(C)(C)NCC(O)CON=C1c2ccccc2-c2ccccc21 (centres undefined)	·	?	-98.4	–	–	?
CCN(CC)S(=O)(=O)c1ccc(NC(=O)Nc2cccc(C(F)(F)F)c2)cc1	?	–	-89	?	20µM	?
Cc1ccc(-c2nc3cc(C)c(Br)c(C)n3c2CC(C)(C)C)cc1	–	·	–	?	–	·
Cc1ccc(C(=O)c2sc(Nc3ccccc3F)c(S(=O)(=O)c3ccccc3)c2N)c(C)c1	–	·	·	–	–	·
O=C(O)c1ccccc1NS(=O)(=O)c1ccc(NNC(=S)Nc2ccc(OC(F)F)cc2)c([N+](=O)[O-])c1	–	–	-51	–	–	–
COc1cc(CCC(=O)Nc2nnc(C)s2)cc(OC)c1OC	?	6.51µM	–	–	–	10.3µM
O=S(=O)(c1ccc(Br)cc1)c1nnn2c1nc(NCc1cccs1)c1sccc12	·	·	·	–	·	·
O=C(CSc1ccccc1)Nc1nc2ccccc2[nH]1	–	?	–	–	–	?
Cn1cccc1C(=O)NC(=O)COC(=O)c1ccc(S(C)(=O)=O)cc1	–	–	–	–	–	–
O=C(NCCN1CCOCC1)Nc1ccccc1	?	–	–	–	–	–
Clc1cccc(-c2nnc(-c3ccccc3)o2)c1	–	–	–	–	–	16.4µM
SMILES	S2 tox	SW480 rerep	IL1B secr inh	PINK1 modulator	ATXN2 expr inh	MCF10A rereplic
CC(C)C[C@H](NC(=O)N1CCn2c1nc1ccccc12)C(=O)NCc1ccccc1	–	–	–	–	·	–
COc1ccc(N2CCN(C(=S)Nc3ccccc3)CC2)cc1	–	–	–	–	–	?
CC1=C(C(=O)N(C(C)C)C(C)C)CC(CC(=O)NCc2cccc3ccccc23)C(=O)N1Cc1ccc(F)cc1 (centres undefined)	?	·	-67.7	–	?	·
COc1ccc(C(=O)Oc2c(Sc3ccc(Cl)cc3)c(C)nn2C(C)(C)C)cc1OC	–	·	·	–	–	·
OC[C@]1(O)OC[C@@H](O)[C@H](O)[C@@H]1O	–	·	·	·	–	·
O=C1OC(c2ccc(O)cc2)(c2ccccc2O)c2ccccc21 (centres undefined)	–	–	?	–	–	–
COC(=O)c1cc2occc2n1CC(=O)Nc1ccc(OC)c(OC)c1OC	–	–	–	–	–	–
O=C(Cc1ccccc1)N1CCN=C1SCc1ccc([N+](=O)[O-])cc1	?	–	-55	–	–	–
Cc1ccc(-c2nnc(Nc3ccc(Cl)cc3)c3ccccc23)cc1S(=O)(=O)N1CCOCC1	–	·	·	–	–	·
CCOC(=O)c1cc(OCc2csc(-c3ccccc3)n2)cc(C(=O)OCC)c1	·	·	·	–	·	·
Nc1c(C(=O)NCCN2CCOCC2)c2nc3ccccc3nc2n1-c1ccccc1	·	–	-52	–	–	–
CC1CC(C)CN(CCC(=O)Nc2ccc(Br)cc2)C1 (centres undefined)	–	–	-54	–	–	–
O=C(/C=C/c1ccc(Cl)cc1)NC1CC2CCC1C2 (centres undefined)	–	–	-99.0	–	–[11.3 µM]	–
NC1=NC(=Nc2cccc(S(=O)(=O)N3CCOCC3)c2)c2ccccc21	?	–	-59.6	–	–	–
CC(C)OC(=O)/C(C#N)=C/c1cn(C)c2ccccc12	–	–	-54	–	–	–
CC(=O)NC(CC(C)C)C(=O)NC(Cc1ccccc1)C(=O)CCl (centres undefined)	·	–	-98	–	–	8.2µM

Screening data as filed in PubChem.
